Screening data from PubChem.
sEH act: activators of human soluble epoxide hydrolase; P34913; purified human sEH enzymatic activity, activator screen; activation, % at 2 µM; actives 0.04% (n = 91,000); in the data active = activation above about 37%
Target sequence (P34913 whole entry, looked up): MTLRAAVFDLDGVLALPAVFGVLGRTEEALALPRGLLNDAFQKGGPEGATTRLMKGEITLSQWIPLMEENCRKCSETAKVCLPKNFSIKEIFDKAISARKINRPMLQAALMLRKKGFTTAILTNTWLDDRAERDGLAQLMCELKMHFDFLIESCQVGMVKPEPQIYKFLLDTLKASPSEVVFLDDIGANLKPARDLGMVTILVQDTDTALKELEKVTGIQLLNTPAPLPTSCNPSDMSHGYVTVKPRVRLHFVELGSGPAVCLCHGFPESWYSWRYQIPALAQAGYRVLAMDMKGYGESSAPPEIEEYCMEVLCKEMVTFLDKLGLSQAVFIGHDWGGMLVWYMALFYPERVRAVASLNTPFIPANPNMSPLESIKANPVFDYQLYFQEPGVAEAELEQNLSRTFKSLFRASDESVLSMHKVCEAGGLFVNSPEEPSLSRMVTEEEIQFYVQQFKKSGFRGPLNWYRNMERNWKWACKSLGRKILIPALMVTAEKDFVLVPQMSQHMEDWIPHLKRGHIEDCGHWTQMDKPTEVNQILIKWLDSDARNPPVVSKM
NFkB transloc inh: blocks IL-1B driven NFkB nuclear translocation in HUVEC cells | actives 0.43% (n = 94,000) | HUVEC IL-1B NFkB p65 nuclear translocation imaging | inhibition, % at 2 µM;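 active = inhibition above about 30% together with a positive call from visual inspection of the well image, limit read from the data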;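 note: nuclear over cytoplasmic p65 intensity ratio measured by imaging; 0% = IL-1B stimulated DMSO wells and 100% = unstimulated DMSO wells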
sEH inhibitor: soluble epoxide hydrolase (human) inhibition; AID 707; inhibition, % at 2 µM; actives 0.34% (n = 91,000); recombinant human sEH enzymatic activity assay; in the data active = inhibition above about 80%
IL1B NFkB pot: enhances IL-1B driven NFkB nuclear translocation; HUVEC IL-1B NFkB p65 nuclear translocation imaging; activation, % at 2 µM; actives 0.3% (n = 94,000);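 active = activation above 40%, about the mean plus 3 SD, also judged a hit on visual image review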;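 note: percent activation is computed from the nuclear over cytoplasmic p65 intensity ratio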
IL1B cytotox: HUVEC cytotoxicity counter-screen, IL-1B stimulated. cell count reduction, % at 2 µM. actives 0.41% (n = 94,000). HUVEC cell count loss, Hoechst imaging;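 active = cell count reduction more than 3 SD above the screen-wide mean, cut at about 70% in these data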;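 note: normalized per plate to untreated control cells as the no-loss baseline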
Active calls of the source: *; · = no result shown. Only some compounds are listed: those with a hit (about 1.2% of all), similar ones and a draw of the others.

SMILES	sEH act	NFkB transloc inh	sEH inhibitor	IL1B NFkB pot	IL1B cytotox
CC(=O)N1CCN(c2ccc(NC(=O)COc3ccc(Cl)cc3Cl)cc2)CC1	-90.2	-23.5	90.0*	23.5	-21.3
CCOC(=O)N1CCC(NC(=O)C2CCN(C(=O)N3CC(C)Oc4ccc(C)cc43)CC2)CC1 (stereo not drawn)	-32.7	50.5*	31.5	-50.5	20.0
c1ccc(-n2nc3c(ccc4cnnc43)[nH]2)cc1	6.7	-8.5	-6.2	8.5	-23.6
CCc1c(C(=O)NCc2ccccc2Cl)[nH]c(C)c1C(C)=O	·	-17.4	·	17.4	-27.6
Cc1cc(C)nc(SCNC(=O)c2ccccc2)n1	5.4	-21.0	-1.7	21.0	81.4*
O=C(NCN1CCCCC1)c1cnccn1	5.8	-12.4	-7.1	12.4	90.2*
CCOC(=O)C1CCCN(C(=O)c2ccc(C)cc2O)C1 (stereo not drawn)	3.0	-6.0	-2.2	6.0	0.7
CC(=O)NC(=S)Nc1ccc(NC(=O)COc2ccc(Cl)cc2Cl)cc1	-81.5	·	81.5*	·	·
O=S(=O)(N/N=C\C=C\c1ccccc1)c1ccc(Cl)cc1	-19.0	-11.5	20.9	11.5	12.4
CCOc1ccc(NC(=O)CN2C(=O)C3CC=CCC3C2=O)cc1 (stereo not drawn)	-2.0	3.8	1.4	-3.8	93.3*
CCn1c(C(=O)N2CCC(C(=O)NCCCSC3CCCCC3)CC2)cc2sccc21	-95.9	-5.5	95.9*	5.5	11.1
Cc1cc(NS(=O)(=O)c2ccc(Nc3nc(-c4sc(NC(=O)c5ccccc5)nc4C)cs3)cc2)no1	-93.7	-18.6	93.6*	18.6	-3.5
Cc1ccccc1OC1C(=O)N(Cc2ccc3c(c2)OCO3)C1c1sccc1C (stereo not drawn)	-7.4	-10.8	9.2	2.2	-12.9
CCC(C)(CC(=O)N(C)CCC#N)c1ccccc1 (stereo not drawn)	-0.1	25.9	-2.4	-25.9	83.7*
Cc1cccc(C)c1N1CCN(c2nc(N(C)C)oc(=O)c2C#N)CC1	0.9	-16.4	1.1	16.4	-12.8
O=C(NCCc1nc2ccccc2[nH]1)c1ccc(F)cc1	9.7	-13.4	-9.9	13.4	91.6*
CC(=O)NC(CCS(C)(=O)=O)C(=O)Nc1ccc(C)c(F)c1 (stereo not drawn)	-8.6	-10.7	9.8	10.7	-25.6
COc1ccc(NC(=S)NNC(=O)OC(C)(C)C)cc1OC	13.2	-7.9	-13.1	7.9	16.7
CN1CCN(C(=O)CSc2nc(-c3cccs3)ccc2C#N)CC1	12.4	-10.0	-10.6	10.0	6.9
COc1cc(S(=O)(=O)n2nc(C)cc2C)c(OC)cc1Cl	-0.8	46.1*	0.9	-46.1	-20.6
COC(=O)CCS(=O)(=O)c1ccc(Cl)c(Cl)c1	-0.3	-15.1	3.0	15.1	94.8*
Cn1c(CSCc2ccc(F)cc2)nnc1SCC(=O)N1CCN(c2ccccc2)CC1	3.3	-8.7	-0.7	8.7	-51.7
CCSc1nnc(NC(=O)Cc2cccc(OC)c2)s1	6.5	35.7*	-8.4	-35.7	46.7
O=C(Nc1ccc(-c2cn3ccsc3n2)cc1)C1CCCC1	1.3	99.7*	-3.2	-99.7	90.2*
CC(C)C(O)P(=O)(OCc1ccccc1)c1ccc(N(C)C)cc1 (stereo not drawn)	-2.0	-0.3	-0.1	0.3	4.5
SMILES	sEH act	NFkB transloc inh	sEH inhibitor	IL1B NFkB pot	IL1B cytotox
COCCN1CCn2c(nc3cc(NC(=O)NC4CCCCC4)ccc32)C1	-75.9	-7.0	76.2	7.0	-61.3
CCOC(=O)c1[nH]c(C)c(C(=O)N2CCc3ccccc32)c1C	2.0	-100.0	-1.9	100.0*	15.0
C=CCN1C(=O)C2C(C(=O)NC3CCCCC3)C3C=CC2(O3)C1C(=O)NC1CCCC1 (stereo not drawn)	8.4	99.5*	-9.8	-99.5	89.6*
O=C(COc1ccc(Br)cc1)NCc1ccccn1	3.0	-40.9	-7.6	40.9*	-11.6
Cc1ccc(C)c2[nH]c(=O)c(CN(Cc3ccco3)S(=O)(=O)c3ccc4c(c3)OCCO4)cc12	-8.9	0.3	7.8	-0.3	-3.2
Cc1nccn1CC(O)Cn1c2ccccc2c2ccccc21 (stereo not drawn)	-6.1	-46.4	9.1	46.4*	-23.3
COc1c(C)cc(Br)cc1C(=O)Nc1cccc(NC(=O)c2ccco2)c1	-10.1	-21.9	5.1	21.9	87.2*
C/C(=N\Nc1cc(Cl)nc(C)n1)c1ccc(C)cc1	52.1*	0.7	-47.9	-0.7	4.1
